# Pf apPOL block = Pf-apPOL inhibitors, biochemical, fluorescence | Plasmodium falciparum apicoplast DNA polymerase (apPOL) | Recombinant Pf-apPOL, molecular beacon fluorescence, 1.5 h | inhibition, % at 10 µM | hit rate 0.25% among 210,000
# mHTT CaM bind = mutant huntingtin-calmodulin interaction inhibitors – biochemical, AlphaScreen, primary screen. P42858. AlphaScreen His-mHTT/GST-CaM binding, luminescence. inhibition, % at 15 µM. hit rate 3.6% among 190,000. AID 1671202, 2021;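 note: 0% = both proteins with DMSO and 100% = one protein alone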
# Numbers without * were called inactive; . = no result given; ! = a repeat was not active. The sample as a whole holds a higher share of hits than the screen did. Cut-off read from the data, not from the text of the source: active = inhibition above about 50%; inactive = the rest.
SMILES,Pf apPOL block,mHTT CaM bind
COc1ccc(Nc2ncc3c(n2)CCN(Cc2ccccc2OC)C3)cc1,-10.7,44.6
Cc1ccc(NC(=O)c2cc(S(=O)(=O)NCC3CCCO3)ccc2F)cc1Cl (stereo unspecified),-3.6,8.0
O=S(=O)(Nc1ccc(Cn2cncn2)cc1)c1ccc(F)cc1F,1.0,-5.0
COc1cc(C2C=C(c3cccc(Br)c3)Nc3ncnn32)cc(OC)c1OC (stereo unspecified),-8.7,100.0*
CCOc1ccc(N(CC)C(=O)c2nc(C)n(C3CCN(S(C)(=O)=O)CC3)c2C)cc1,-4.2,12.0
CCCCOc1ccc2c(=O)c(-c3ccccc3)coc2c1,-1.2,-4.6
COc1cccc(-c2nc3sc(C)c(C)c3c(=O)[nH]2)c1,5.0,2.8
C=CCn1c(SCC(=O)Nc2ccc(Cl)cc2C)nc2ccccc2c1=O,-2.2,3.4
COc1ccc(C(=O)Nc2nc3ccc(C)cc3s2)cc1OC,1.7,51.0*!
O=C1C(Nc2cccc(I)c2)=C(N2CCCC2)C(=O)c2ccccc21,27.0,99.0*
COc1ccc(-c2nc3cccnc3n2C2CCN(C(=O)c3cccs3)C2)cc1 (stereo unspecified),-0.7,37.8
CCc1ccc(C2C(C(=O)OC3CCCC3)=C(C)NC3=C2C(=O)CC(C)(C)C3)cc1 (stereo unspecified),0.5,-43.8
COc1cc(N2Cc3ccccc3C2)ccc1C=O,-4.9,72.2*
CCOc1ccc(-c2[nH]ncc2Oc2ccccc2)c(O)c1,-4.1,39.0
O=C1C[C@H]2C=CCc3cccc(c32)CN1Cc1ccc(F)cc1,-7.6,32.5
Cc1ccc(C2CCCN2C(=O)Cc2ccc(Cl)cc2)cc1 (stereo unspecified),-1.0,57.8*
O=C(c1nc2ccccc2s1)N(Cc1ccccn1)Cc1ccco1,-4.4,-6.2
O=C(Nc1nnc2ccccn12)c1ccc(C(F)(F)F)cc1,-22.9,38.5
COc1ccccc1NC(=O)c1c(NCc2ccncc2)sc2c1CCC(C)C2 (stereo unspecified),-17.8,100.0*
CCCC(C)C(=O)Nc1ccc(Br)cc1 (stereo unspecified),-4.5,-14.3
O=c1[nH]c(-c2ccccc2O)nc2ccccc12,1.6,-9.0
COc1cc(-c2[nH]nc3c2C(c2ccc(C(F)(F)F)cc2)C(C#N)=C(N)O3)cc(OC)c1OC (stereo unspecified),-13.3,90.0*
Cc1ccc(C(=O)CN2C(=C(O)c3ccccc3)C(=O)c3ccccc3S2(=O)=O)c(C)c1,-6.6,59.4*
CN1C(=C(O)c2ccccc2)C(=O)c2ccccc2S1(=O)=O,-3.9,-3.0
O=C(Cc1csc(NC(=O)c2cnccn2)n1)Nc1nc2ccccc2s1,30.4,80.5*
SMILES,Pf apPOL block,mHTT CaM bind
CC(=O)Nc1ccc(-c2noc(C3CCN(C(=O)CCc4ccccc4)CC3)n2)cc1,-3.1,18.9
COc1ccc(C(=O)N2CCc3c(c(C(=O)NCc4ccccc4)nn3C)C2)cc1OC,-9.9,75.1*
Cn1nc(-c2nc(C3CC3)no2)c2c1CCN(C(=O)Nc1ccccc1)C2,0.2,12.0
CC1CCC2(CC1)N=C(c1ccccc1)C(=O)N2CC(=O)Nc1ccc(F)cc1 (stereo unspecified),-4.5,57.7*
Ic1cccc(-c2nc(-c3cccnc3)no2)c1,-15.0,-7.1
Cc1c(C)c2cc3c(-c4ccccc4)coc3cc2oc1=O,60.0*,-7.0
Cc1ccccc1NC(=O)CN1C(=O)C(c2ccc(F)cc2)=NC12CCCC2,-1.3,-5.8
Cc1ccc(NC(=O)N2CCCC2c2nc(-c3ccccc3)no2)cc1C (stereo unspecified),2.5,-1.4
O=C(Nc1nc2ccccc2[nH]1)c1ccc(-n2ccnc2)nn1,-0.1,94.1*
COc1ccccc1NC(=O)c1ccc(N2CCNC(c3ccccc3)C2)nc1 (stereo unspecified),1.2,32.4
Cn1nc(C(=O)NCc2ccc(Cl)cc2)c2c1CCN(C(=O)c1c(F)cccc1F)C2,-4.3,57.9*
COc1ccc(C2=CC(c3cccc(OC)c3OC)n3ncnc3N2)cc1 (stereo unspecified),-6.4,-2.0
CN(C)C(=O)C1=CCN(C(=O)c2ccc(F)cc2F)CC1,-2.6,-1.2
CCc1ccccc1N(CC(=O)N1CCC(C(N)=O)CC1)S(=O)(=O)c1ccccc1,10.0,1.2
COc1cccc(CN2CCc3c(cc(C(=O)N4CCN(c5ccccn5)CC4)n3C)C2)c1,-6.7,12.5
COCC1CCN(C(=O)C2CCCN(c3cnn(C)c(=O)c3)C2)CC1 (stereo unspecified),-2.5,-5.6
CN(C(=O)c1ccc(Br)cc1)c1ccccc1,-8.5,-7.0
Cc1ccc(-c2c(C(=O)Nc3c(F)cccc3F)oc(=O)c3ccccc23)cc1,-4.4,16.0
O=C(c1ccc(Br)cc1)N1CCC(n2c(-c3ccco3)nc3cccnc32)C1 (stereo unspecified),-2.9,83.5*
OCCN=Cc1c(O)n(-c2c(Cl)cccc2Cl)c2ccccc12,-0.8,85.0*
CCOc1ccccc1Nc1nc(-c2ccccn2)cs1,-3.1,37.0
CC1CC(OCC(O)CN2CCC(CN3C(=O)c4cccc5cccc(c45)C3=O)CC2)CC(C)(C)C1 (stereo unspecified),76.7*,37.2
CC(C)C[C@@H]1COc2cccc(N3CCN(Cc4ccccc4F)CC3)c2S(=O)(=O)N1,-6.4,43.5
Cc1nc2c(C(=O)NCCc3ccc(Cl)cc3)c[nH]n2c(=O)c1Cc1ccccc1F,-3.4,74.0*
Cc1nnc(NC(=O)CN2CCC(c3nnc(-c4ccco4)s3)CC2)s1,-6.1,-1.7
SMILES,Pf apPOL block,mHTT CaM bind
COc1ccc(OC)c(NC(=O)CCC(=O)Nc2ccc3nc(N4CCOCC4)cc(C)c3c2)c1,-3.0,16.0
CC1=NN(c2cccc(Cl)c2)C(=O)/C1=C/c1ccc(F)cc1,7.4,8.0
COc1cc(C(O)C(C)Oc2ccccc2OC)ccc1O (stereo unspecified),-3.5,-6.0
CN1CCCc2cc(CCNC(=O)C(=O)NCc3cccs3)ccc21,-1.3,17.2
Cc1c(Cl)c(C(F)(F)F)nn1CC(=O)Nc1ccc(Cl)c(Cl)c1,-1.2,100.0*
COc1ccccc1CNC(=O)c1cn2cc(Cl)ccc2n1,-0.7,-4.9
Cc1ccccc1OCC(=O)Nc1ccc(Br)cc1F,-7.4,-3.7
Cc1ccn2cc(-c3ccc(Br)s3)nc2c1,-9.7,-2.0
O=[N+]([O-])c1cc2c(cc1CN1CCN(c3ccc(F)cc3)CC1)OCO2,0.5,30.3
O=C(c1ccc(Oc2ccccc2)cc1)N1CC(c2nc3ccccc3[nH]2)C1,-28.5,99.6*
COc1cccc(C(=O)Oc2coc(CSc3nccc(C)n3)cc2=O)c1OC,-6.4,33.6
O=c1cc(-c2cc3cc(Cl)ccc3oc2=O)c2ccc(O)c(CN3CCN(CCO)CC3)c2o1,1.2,5.3
Cc1ccc(N2NC(=O)/C(=C\c3ccc(Cl)c([N+](=O)[O-])c3)C2=O)cc1C,-3.2,96.0*
CC(=O)c1cccc(NC(=O)CCCn2cccc2)c1,-7.5,-6.3
Cc1nc(C(F)(F)F)ccc1C(=O)NNC(=O)c1ccc(C(F)(F)F)cc1,-2.3,.
CCN(CC)c1ccc(Nc2nc(-c3ccc(Cl)c(Cl)c3)cs2)cc1,-0.5,96.9*
Cc1ccccc1COC1CCCN(C(=O)c2cccs2)C1 (stereo unspecified),0.5,-7.7
CN1c2cc(C(=O)N3CCN(c4ccccc4Cl)CC3)ccc2C(=O)N2CCCCC21 (stereo unspecified),2.6,2.3
